Measurements taken from PubChem BioAssay AID1117319 (Southern Research Institute, 2015).
“And” between values parts separate entries of the source, which are not always exact repeats. Equal entries are not always repeated. Out of some 260,000 compounds screened, about 1,500 (0.58%) were called active. Another 5% or so got no clear call; they are omitted.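 Rule for the calls: active = inhibition above a set limit at one or more doses, reproduced on every date tested; inconclusive = results disagree between test dates, or hit never tested in dose response; inactive = the rest.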 A selection follows. Potency and affinity values are given separately.

biological target: Virion infectivity factor (Human immunodeficiency virus type 1 group M subtype B (isolate BH10)) + Virion infectivity factor (Human immunodeficiency virus type 1 group M subtype B (isolate BRU/LAI)) + Virion infectivity factor (Human immunodeficiency virus type 1 group M subtype B (isolate PCV12)) + Virion infectivity factor (Human immunodeficiency virus type 1 group M subtype B (isolate HXB2)) + DNA dC->dU-editing enzyme APOBEC-3G (Homo sapiens) (UniProt P69720+P69721+P69722+P69723+Q9HC16); assay: HIV-1 Vif–A3G interaction blockers – biochemical, TR-FRET, GST-Vif 1-94, biotin-A3G peptide, dose response retest, primary screen (AID 1117319); conditions: TR-FRET GST-Vif / biotin-A3G peptide binding; active compounds read high;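 note: Vif residues 1-94 fused to GST binding biotinylated APOBEC3G peptide 110-148; 0% = full assay without inhibitor and 100% = GST in place of GST-Vif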

inhibition, inactive:
C=CCn1c(O)c(C(CC)=NCCN2CCOCC2)c(=O)[nH]c1=O 65.5%, CCCCn1c(O)c(C(CC)=Nc2ccc3c(c2)CCC3)c(=O)[nH]c1=O 7.31%, COc1ccccc1NC(=O)Cn1cnc2sc(C(=O)Nc3ccc(OC)c(OC)c3)c(C)c2c1=O 0.19%, COc1ccc(S(=O)(=O)N2CCCCCC2)cc1C(=O)N(C)Cc1ccc(F)cc1 4.27%, CCN(CC)S(=O)(=O)c1cccc2cc(C(=O)O)c(O)cc12 -3.16%, C=CCNS(=O)(=O)c1cccc2cc(C(=O)O)c(O)cc12 -0.91%, Cc1ccc(N2C(=O)N(c3ccc(C)cc3)C3CS(=O)(=O)CC32)cc1 (stereo not given) -8.71%, C=CCn1c(COc2ccc(F)cc2)nnc1SCC(=O)N1CC(=O)Nc2ccccc21 3.87%, CCOC(=O)c1cc(C)n(Cc2ccccc2)c1C 24.3%, CCOC(=O)c1c(C=O)c(C)n(Cc2ccccc2)c1C 4.84%, FC(F)(F)c1cc(-c2ccco2)nc(NCc2ccccc2)n1 15.6%, Fc1ccc(CNc2nc(-c3ccco3)cc(C(F)(F)F)n2)cc1 9.71%, FC(F)(F)c1cc(-c2ccccc2)nc(NCc2cccnc2)n1 -5.26%, FC(F)(F)c1cc(-c2ccco2)nc(NCc2ccc(Cl)cc2)n1 3.96%, COc1ccc(/C=N/NC(=O)c2cccc([N+](=O)[O-])c2)cc1OS(=O)(=O)c1ccccc1 2.68%, COc1ccc(NC(c2ccccc2)c2ccncc2)cc1 (stereo not given) 7.39%, CCC(C)(C)NC(=O)C(c1ccc(C)cc1)N(CCN1CCOCC1)C(=O)CNC(=O)c1cccs1 (stereo not given) 2.09%, Cc1c(NC(=O)Cc2noc3ccccc23)cccc1[N+](=O)[O-] -3.42%, CCN(CCCNC(=O)CN(C)S(=O)(=O)c1cccc2nsnc12)c1ccccc1 20.3%, Cc1ccsc1/C=N/n1cnnc1 -12.8%, CCCCC(=O)N/N=C/c1sccc1C -0.53%, CC(=O)c1ccc(-c2cccs2)s1 2.24%, O=Cc1ccc(-c2cccs2)s1 -3.47%, CCOC(=O)c1[nH]c(C)c(C(=O)N(CC)CC)c1C 4.43%, CC(=O)NS(=O)(=O)c1ccc(NC(=O)c2ccc(-n3nc(C)cc3C)cc2)cc1 0.12%, CCOC(=O)C1CCN(C(=O)COC(=O)c2cc(-c3cccs3)nn2-c2ccccc2)CC1 -3.24%, O=C(O)CCN1/C(=C/C=Nc2ccccc2)Oc2ccccc21 20.6%, O=S1(=O)CC(O)C(NCc2ccco2)C1 (stereo not given) 11.1%, COc1ccc(NC2CS(=O)(=O)CC2NCc2ccccc2)cc1 (stereo not given) -0.42%, COc1ccc(C2c3c(oc4ccccc4c3=O)C(=O)N2c2ccccn2)cc1OC (stereo not given) -8.31%, COC(=O)c1cc(O)c(O)c(O)c1 16.7%, COC1OC(COC(=O)c2ccccc2)C(OC(=O)c2ccccc2)C1OC(=O)c1ccccc1 (stereo not given) 3.23%, O=C1c2ccccc2C(=O)N1CCc1csc(-c2ccccc2)n1 0.09%, O=C(O)CC(Cn1[nH]nnc1=S)c1ccccc1 (stereo not given) -2.23%, O=C(O)CC(c1ccccc1)c1ccccc1 0.95%, Cc1cccc(N=CC=C2OC(C)(C)C(C)(C)O2)c1 -6.65%, Cc1ccc(NC(=O)CNC(=O)c2ccc(C(C)(C)C)cc2)cc1S(=O)(=O)N1CCOCC1 0.79%, CCO[C@H]1OC(C(=O)N2CCN(Cc3ccc4c(c3)OCO4)CC2)=C[C@@H](c2cn(C(C)=O)c3ccccc23)[C@@H]1CCCO -9.76%, O=C(CN1C(=O)NC2(CCCCC2)C1=O)NCc1ccc2c(c1)OCO2 -8.65%, CC1CCC2(CC1)NC(=O)N(CC(=O)NCc1cccs1)C2=O (stereo not given) -3.91%, O=C(CN1C(=O)NC2(CCCCCC2)C1=O)NCc1cccs1 -5.46%, CC1CCC2(CC1)NC(=O)N(CC(=O)NCc1ccc3c(c1)OCO3)C2=O (stereo not given) -3.28%, O=C(c1nc2ccccn2c1CNCCCn1cccn1)N1CCCC1 23.8%, C/C(=N\NC(=O)Cn1ccc(C(F)(F)F)n1)c1ccc2c(c1)OCO2 -1.38%, CCN(CC)CCOC(=O)c1ccc(NC(=O)c2cccc(C)c2[N+](=O)[O-])cc1 2.15%, COc1ccc(CNC(=O)C(c2ccncc2)N(C(=O)Cc2cccs2)c2cccnc2)cc1 (stereo not given) 2.85%, COc1ccc(NC(=O)C[C@H]2C(=O)N(Cc3cccnc3)C[C@@H]2Cc2ccccc2)cc1 -1.58%, CCCNC(=O)Cc1ncn[nH]1 -3.15%, O=C(NCCc1ccccc1)c1ncn[nH]1 28.1%, O=C(CCN1C(=O)c2ccccc2C1=O)CN1CCOCC1 -9.57%, O=C(NC1CCCC1)C(c1ccc(Cl)cc1)N1CCc2ccccc21 (stereo not given) 2.15%, CCc1ccc(CN(Cc2cccnc2)C(=O)/C=C/c2ccc(OC)cc2)cc1 -6.21%, CC(C)(C)c1ccc(C(=O)N2CCN(c3ncccn3)CC2)cc1 -3.51%, CCN1C(=O)/C(=C/N2CCc3ccccc32)SC1=S 2.5%, c1ccc2c(c1)CCN2CCN1CCc2ccccc21 -3.68%, O=C(C#Cc1ccccc1)c1ccccc1 -8.84%, COc1ccc(Cl)cc1N(CC(=O)Nc1cccc(SC)c1)S(C)(=O)=O 4.16%, CCN1C(=O)/C(=C/N(C)c2ccccc2)OC1=S 0.98%, CC(C)(C)c1ccc(OCCC(=O)Nc2cccc(S(=O)(=O)NC3=NCCCCC3)c2)cc1 -0.89%, COc1ccc(Nc2nc(C(=O)NCc3ccco3)cs2)cc1 -1.71%, O=C(NCc1ccco1)c1csc(Nc2ccccc2Cl)n1 -7.13%, O=C(CNC(=O)c1ccccc1F)OCCOc1cccc(Cl)c1 3.91%, Cc1ccc(CCNC(=O)C2CC(c3ccccc3C(F)(F)F)=NO2)cc1 (stereo not given) -3.19%, COc1ccc(-c2c(N)cnc(C(=O)O)c2C)c(OCc2ccccc2)c1OC 2.47%, COc1ccc(-c2c(C#N)cnc(C)c2C)c(O)c1OC -2.84%, COc1ccc(C2=C(N)c3ccccc3C2=O)cc1 29%, NC1=C(Br)C(=O)c2ncccc2C1=O 0.39%, Cc1cccc(N2C(=O)c3ccc(Br)cc3C2=O)n1 1.11%, COc1ccc(N)c2c1C(=O)c1ccccc1C2=O -29.2%, COc1ccc(CC(=O)Nc2ccc(C(N)=O)cc2)cc1 15.2%, CCOc1ccc(N2C(=O)CC(N(Cc3ccco3)C(=O)CC)C2=O)cc1 (stereo not given) 0.31%, Cc1c(N/C(=N/S(=O)(=O)c2ccc(F)cc2)c2ccccc2)c(=O)n(-c2ccccc2)n1C 0.73%, Cc1sc2nc(CSC(C)C(=O)NC3(C#N)CCCCC3)[nH]c(=O)c2c1C (stereo not given) 9.91%, C[C@]12C=CC(=O)C=C1CCC1C2CC[C@@]2(C)C1CCC21OCCO1 (stereo not given in full) -4.95%, C=C(C)COc1ccc2c(CC)cc(=O)oc2c1C -15.7%, O=C(CCN1C(=O)/C(=C/c2ccco2)SC1=S)Nc1ccc(O)cc1C(=O)O 20.3%, O=C(CCCN1C(=O)/C(=C\c2cccs2)SC1=S)Nc1ccccc1O 3.84%, O=C(CCCN1C(=O)/C(=C\c2ccccc2)SC1=S)Nc1ccc(O)cc1 7.93%, COc1ccc(/C=C2/SC(=S)N(CCCC(=O)Nc3cccc(O)c3)C2=O)cc1 4.43%, CCN1C=C(Cc2ccccc2C)C2=C(C1)C(c1ccccc1C)C(C#N)=C(N)O2 (stereo not given) 3.15%, O=C(CCC(=O)Nc1ccccc1Cl)NNC(=O)Nc1cccc([N+](=O)[O-])c1 -2.42%, c1ccc(N2CCN(c3cnccn3)CC2)nc1 -2.48%, c1ccc(N2CCN(c3ncccn3)CC2)cc1 2.21%, Cc1ccc(Sc2ncccc2C(=O)O)cc1 1.95%, O=C(NCC(c1ccco1)N1CCCC1)c1cn(-c2ccccc2)nc1-c1ccc(F)cc1 (stereo not given) -3.8%, C[C@H](NS(=O)(=O)c1ccccc1)C(=O)N1CCN(C(c2ccccc2)c2ccccc2)CC1 0.88%, COc1ccc(OC)c(NS(=O)(=O)c2ccc(Br)s2)c1 2.77%, Oc1cccc2ccc(N3CCOCC3)nc12 -8.55%, CC(C)(C)C(=O)Oc1cc(N)n(S(=O)(=O)c2ccccc2)n1 -2.72% and -3.77%, COc1ccc(CN(C(=O)c2cccs2)c2ccccc2C(=O)O)cc1 -12.9%, O=C1OCCC1Sc1ncnc2sc3c(c12)CCC3 (stereo not given) 21.7%, CN(Cc1ccccc1)C(=O)COC(=O)C1CCN(S(=O)(=O)c2ccc3c(c2)OCCO3)CC1 -5.03%, Cc1ccc(C)c(/C(O)=C2\C(=O)C(=O)N(CCCN3CCOCC3)C2c2cccnc2)c1 (stereo not given) -1.34%, COC(=O)c1[nH]c(C)c(/C(O)=C2\C(=O)C(=O)N(CCN3CCOCC3)C2c2ccco2)c1C (stereo not given) 10.8%, CC(CCc1ccccc1)NC(=O)c1nnc(Cc2ccc(Cl)cc2)o1 (stereo not given) -1.14%
